Test results reported in the supplement of paper PMC6555819.

tested on: VDR:RXRa (NR concentration 270 nM, RXRa partner concentration 90 nM); assay: PBM binding z-score (relative to random genomic background probes); higher = stronger binding; sequences stand for … in GC…GCGATTGACAGCGTAGAATGAAGG
Experimental: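 Protein-binding microarray (Agilent 4x180K custom design, double-stranded 60-nt probes: 5' GC cap, 34-nt variable region, 24-nt constant primer region; full probe sequence given). Purified or IVT nuclear receptor:RXRα heterodimers (3:1 NR:RXRα, mostly 270:90 nM) or homodimers were incubated for 1 h in PBS with 2% milk and no ligand, then detected with Alexa488 antibodies. Fluorescence from o1-orientation probes (~5 replicates averaged) was converted to z-scores against 500 random hg19 background probes. Variable regions are seed direct-repeat (DR0–DR5) sites, all their single-nucleotide variants and half-site ablations.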

| Sequence | PBM binding z-score |
| --- | --- |
| AAACCAAGGTGATCGTGAGGTCGTTGATACTAAC | 3.21 |
| TCTAGTTGGTCAAAGGTCGCACACTCGAAATGCG | 3.18 |
| CCTAGTTGATCAGGAGGTCACACACCGGATATGA | 4.08 |
| ATCTCTAGGAAAGACTCAGTTCAGTGAAGAACGC | 0.436 |
| TAGCCTAGGTCATGCGTGCCAGTATAGTGTCGGC | 2.31 |
| ATATGTAGGTTAGTTGGGGTCATTCAGACTAGGC | 6.27 |
| AGAATGAGGTTATAGGTAGATCAGGGAAGAAAGT | 1.44 |
| CGAACGAGGGCATGAGTTGATTGCAAATGCCGAT | 1.66 |
| TCGAGTATGTTAGGGGCATTCAGAATGGCGTCGA | 0.88 |
| CCTGCTAGGTCATGGTCAGCCAATCTACAGTATG | 1.71 |
| CTCGGAAGGTCGTGCTCAGGTGAGTATACCAAAC | 1.58 |
| ATCTCTAGGCAAAGATAGTTCAGTGAATGCAAAT | -0.11 |
| GCATATAGGTAATACAAAGTGAAAGTCCGATTGT | -0.024 |
| CCGACTGGTGCATAAGGTTACCATAAGCCAGCCC | 0.347 |
| ATCGAAAGTTCGACGAGGTGAGTATACACCGTTT | 2.81 |
| TCTGCTAGGTCAACGATGGTCAGCTCATCTGCTA | 1.65 |
| AGAACGAGGCCAATGAGTTGATAGCACGGGTGGC | 3.09 |
| TGTGAAAGTTCAAAGGTAACGTAAGTATCCACAC | 4.88 |
| CCTCTTAGTTGACCATAAGGGCAACCGAAGCTCG | 0.969 |
| CCTAGCAGGCCATGGTCACTCAAGCATTTCGCTT | -0.485 |

| Sequence | PBM binding z-score |
| --- | --- |
| ATCTATAGGTAACCAAGTTCAGTGAATGCCGAAC | 5.03 |
| ATCTCTAGGTAACAAGTTCACTGAAAGAGAGGAC | 3.26 |
| TCAGACAGGTGAACGTAACTCAGGTACGCAGTCG | 0.682 |
| TTACCAAGGTGAAAGGTCTTTGATGCACGCCTTG | 0.479 |
| AGAATGAGGTTATTAAGATGAGGGAATTGCGGTC | 1.15 |
| GGAACGAGGGCATTCGAGTTGATATCATGGCGAT | 3.92 |
| CCTGACGGGTCACTGACAGGTTATAGCATTTGGA | 2.94 |
| TCTCTTAGTTGAAGGGCAACCGACGAGTCCGTTT | 0.951 |
| GCAGACAGGAGAAACGCAGGTAACTCAGGGTGGC | -0.548 |
| ATCTCTAGGTAAAGATAGTTCAGCGAATGCAAAT | 1.08 |
| CGAACTAGATCATCCAGGACAGTGAATACATTGA | 0.286 |
| CCTAGTTGGTCAAGGTTACACACGCTATAGGTAC | 1.5 |
| ATGTCTAGGTAACCAAGTTCAGTGAATGCCGAAC | 3.97 |
| ACTGACGGGTCAACGAGGTTATAGCACGCGTATA | 7.41 |
| TCACATAGGTAAACAGGTGAAAGTCCGTAAGTTA | 0.849 |
| CGTCCAAGGTCAGAGCGGTCAGTGAATGCCGAGT | 5.45 |
| TGTTGTAGATCAAAGGTTAAGAAAGCCGAAGCCT | 1.44 |
| CCTATTAGTTGACCATAAGGGCGACCGAAGCTCG | 0.426 |
| TCTAGTTGGTCAAAGATCACACACTCGAAATGCG | 1.29 |
| TAGCCTAGGTCATTGGGCCAGTAAAGTACGCATC | 2.08 |
